The results in this text go back to PubChem BioAssay AID2606 (The Scripps Research Institute Molecular Screening Center, 2010).

SMILES strings stand for the structures. Out of some 320,000 compounds screened, about 160 (0.05%) were called active. The entries come from a sample that favours actives as a whole. Values without a mark were called inactive. Cut-off read from the data, not from the text of the source: active = inhibition above about 38%; inactive = the rest.

By inhibition is commonly meant the change of the read-out against control, counted positive when it falls.

Sequence of Serine protease Rv3671c (Mycobacterium tuberculosis (strain ATCC 25618 / H37Rv)) (P9WHR9 whole entry, looked up, the tested form may be a part): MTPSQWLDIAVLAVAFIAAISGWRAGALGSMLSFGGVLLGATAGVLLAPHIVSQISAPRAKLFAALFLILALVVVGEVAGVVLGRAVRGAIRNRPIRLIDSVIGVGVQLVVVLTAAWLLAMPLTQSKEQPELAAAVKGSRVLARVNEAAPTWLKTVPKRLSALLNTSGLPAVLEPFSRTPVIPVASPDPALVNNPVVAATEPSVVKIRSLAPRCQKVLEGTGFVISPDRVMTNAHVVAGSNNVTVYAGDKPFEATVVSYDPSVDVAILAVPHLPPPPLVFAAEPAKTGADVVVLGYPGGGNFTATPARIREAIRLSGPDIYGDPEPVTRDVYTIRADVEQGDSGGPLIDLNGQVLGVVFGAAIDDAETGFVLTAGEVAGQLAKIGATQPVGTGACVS

This test addresses Serine protease Rv3671c (Mycobacterium tuberculosis (strain ATCC 25618 / H37Rv)) (UniProt P9WHR9). The experiment in a line: inhibition of M. tuberculosis membrane protease Rv3671c – biochemical, fluorescence polarization, M. tuberculosis H37Rv, primary screen (AID 2606).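 Note: extracellular domain of Rv3671c used as enzyme; 0% = enzyme with DMSO and 100% = no enzyme.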 Conditions: at 5.96 µM; stronger effect = higher value. (Polarisation of emitted light reports the rotation of a fluorescent probe.)
Consider `O=C1CCCN1CCCNC(=S)Nc1ccc(F)c(Cl)c1`, for which the inhibition was -6.09%.

For `O=C(c1ccccc1F)N1CCN(S(=O)(=O)c2ccc(Br)cc2)CC1`, the inhibition is -4.63%.

On to `O=c1[nH]c2ccccc2n2c(-c3ccccc3)nnc12`, for which the inhibition is -13%.

In the case of `Cc1onc(-c2c(F)cccc2Cl)c1C(=O)N(C)CC(=O)Nc1cccc(F)c1`, the inhibition is 2.86%.

With `CNC(=O)/C(C#N)=C/c1c(F)cccc1Cl`, the inhibition is -0.68%.

Regarding `COc1ccccc1OCCNCC(O)COc1cccc2[nH]c3ccccc3c12` (centres undefined), the inhibition is -3.15%.

As to `O=C1c2ccccc2C(=O)N1CCc1nn[nH]n1`, the inhibition was -7.39%.

Take `O=S(=O)(NC1CC2CCC1C2)c1ccc(Cl)cc1` (centres undefined): the inhibition is 0.26%.

As to `CN(C)C(=O)N=NC(=O)N(C)C`, the inhibition is -1.83%.

Turning to `Cc1cc(F)ccc1S(=O)(=O)Nc1ncnc2scc(-c3ccc(F)cc3)c12`, the inhibition is -10.2%.

Take `C=C(C)C(=O)Nc1cccc(C2=NOC3(C2)C[C@H](C(N)=O)N(C(=O)C(c2ccccc2)c2ccccc2)C3)c1` (some centres undefined): the inhibition is -1.51%.

For the compound `Cc1ccccc1CCN(CC(=O)NC1CCCCC1)C(=O)c1csnn1`, the inhibition is -0.33%.

Consider `C=CCOc1cccc(CNCc2cccnc2)c1`, for which the inhibition was 4.49%.

`COc1cccc(/C=C2\SC(=N)N(c3ccc(F)cc3)C2=O)c1`: the inhibition is 7.8%.

On to `CC(=O)N(C)c1ccc(NC(=O)Nc2cccc3ccccc23)cc1`, for which the inhibition is 1.7%.

Turning to `C=CCN1CCN(C(=O)CCCc2ccccc2)CC1`, the inhibition was -7.87%.

Regarding `C[C@@H]1NC(=O)[C@@]2(C)[C@@H](c3ccccc3)[C@H]3COc4ccccc4[C@@H]3N2C1=O`, the inhibition is -7.74%.

For `CC(=O)OCCOCn1cnn2c(=O)c(Br)c(C)nc12`, the inhibition was 9.74%.

Take `CC(C)(COC(=O)Nc1ccccc1)COC(=O)Nc1ccccc1`: the inhibition was -8%.

On to `O=C(O)C1=NN(c2c(F)c(F)cc(F)c2F)C(=O)CC1`, for which the inhibition was -8.71%.

For the compound `CCOc1ccc(N(CC(=O)Nc2cccc(OC)c2)S(C)(=O)=O)cc1`, the inhibition was -3.74%.

As to `CCN1CC=C2C(C#N)=C(N)C(C#N)(C#N)[C@H](c3ccoc3)[C@H]2C1`, the inhibition was 3.86%.

`N#C/C=C\Oc1ccc(Cl)cc1N`: the inhibition is -2.18%.

As to `O=C1Nc2cc(C(=O)N3CCN(c4ccc(F)cc4)CC3)ccc2NC1CSCc1cccc(F)c1` (centres undefined), the inhibition was -19.6%.
